The record followed here is PubChem BioAssay AID1981 (Southern Research Specialized Biocontainment Screening …, 2009).

In all, about 2,200 compounds went through this assay and about 480 (22%) were called active. Not all results are given here. Potency and affinity values are given separately. Unmarked numbers belong to inactive results. How the calls were made is not given here.

This assay in a line: S. Typhimurium GFP fluorescence dose response in modified counterscreen for PhoP regulon inhibitor project (AID 1981).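 Further: 0% = induced DMSO wells and 100% = uninduced wells.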 The following applies: 4 h; series mostly up to 150 µM; inhibition: at the top concentration. (In general: A counterscreen serves to expose hits that act by an unwanted route or on another target.)
Broadly, the inhibition is the relative decrease from the control value, in per cent. `CC(C)n1cc(C(=O)N2CCCC(N3CCN(c4ccc(F)cc4)CC3)C2)cn1` (centres undefined): the “inhibition” value was -15.7%.

Take `O=C(CSc1nc2ccccc2o1)Nc1ccc(N2CCOCC2)c(Cl)c1`: the “inhibition” value was 12.4%.

In the case of `O=C(c1ccccc1)N1CCSC1=S`, the “inhibition” value is -8.47%.

Consider `CC1(C)CC(=O)C(/C=N/c2ncccc2C(=O)O)=C(O)C1`, for which the “inhibition” value is 21.9%.

In the case of `CCCCCn1c(N)c(C(=O)NCc2cccs2)c2nc3ccccc3nc21`, the “inhibition” value was -20.1%.

Consider `O=C(c1ccc2nc(N3CCOCC3)sc2c1)N1CCC(Cc2ccccc2)CC1`, for which the “inhibition” value is 3.45%.

Consider `COc1ccc(-c2nnn(CC(=O)N(Cc3ccco3)C(C(=O)NCC3CCCO3)c3ccco3)n2)cc1` (centres undefined), for which the “inhibition” value was 1.01%.

On to `C#CC(=O)N(c1cc(OC)ccc1OC)C(C(=O)NC1CCCC1)c1cccs1` (centres undefined), for which the “inhibition” value is 17.8%.

Turning to `CCC(C)NC(=O)c1ccccc1NC(=O)C(C)N(c1ccccc1)S(C)(=O)=O` (centres undefined), the “inhibition” value is -9.1%.

Regarding `CN(C)c1ccc(Nc2nc(-c3cccnc3)cs2)cc1`, the “inhibition” value is 35.9%.

On to `Nc1nc(-c2ccc3c(c2)OCCO3)cs1`, for which the “inhibition” value was -7.79%.

With `CCn1c2ccccc2c2cc(N)ccc21`, the “inhibition” value was 15.1%.

As to `CCc1cccc(NC(=O)Nc2cccs2)c1`, the “inhibition” value was 6.84%.

With `COc1ccc(N=c2cc(-c3ccc(OC)cc3)oc3ccccc23)cc1`, the “inhibition” value is -4.77%.

As to `CCCNC(=O)CSc1nnc(C)s1`, the “inhibition” value is -0.53%.

`Cn1ccnc1C(O)c1ccc(OCc2ccccc2)cc1` (centres undefined): the “inhibition” value was -7.82%.

For the compound `CSc1nnc2c3c4c(sc3nc(-n3nc(C)cc3C)n12)COC(C)(C)C4`, the “inhibition” value is -16.7%.

For `COc1ccc(NC(=O)c2ccc(OC)cc2)cc1`, the “inhibition” value was -1.66%.

For the compound `FC(F)(F)C1=CC(c2ccc(Br)cc2)=NCCN1`, the “inhibition” value was 0.22%.

Turning to `N=c1scc(-c2ccccc2)n1/N=C/c1ccco1`, the “inhibition” value is 26.4%.

Regarding `COc1ccc(-c2nnc(SCCC(=O)O)n2-c2ccccc2)cc1`, the “inhibition” value is -16.3%.

Turning to `O=C(NCCNc1ccc([N+](=O)[O-])cc1C(F)(F)F)c1cccc(F)c1`, the “inhibition” value was 35.4%.

For `Oc1ccc(Br)cc1-c1nc2cnccn2c1NC1CCCCC1`, the “inhibition” value is -0.48%.

With `O=C1CCCc2nc(N3CCN(Cc4ccccc4)CC3)ncc21`, the “inhibition” value was -1.19%.

As to `COc1ccccc1CC1(C)NC(=O)N(CC(=O)N2CC(C)OC(C)C2)C1=O` (centres undefined), the “inhibition” value was -6.09%.

`Cc1ccccc1OCCSCc1nc2ccccc2[nH]1`: the “inhibition” value was 8.48%.

As for `O=C(Nc1ccc(S(=O)(=O)Nc2nccs2)cc1)c1cc(-c2ccccc2)nc2ccccc12`, the “inhibition” value is 11.3%.

Take `CC(CN1CCOCC1)C(=O)c1ccccc1` (centres undefined): the “inhibition” value is 19.3%.

On to `Cc1ccc(C(=O)c2ccccc2C(=O)O)c(O)c1`, for which the “inhibition” value was -1.21%.

Consider `Cc1cc(C(=O)NCc2cccs2)cs1`, for which the “inhibition” value is 1.82%.

Regarding `CCCc1cc(N2CCN(c3ccccn3)CC2)n2nc(C)c(-c3ccccc3)c2n1`, the “inhibition” value is -17.1%.

Take `COc1ccc(CNc2nc3c(c(=O)[nH]c(=O)n3C)n2CCCc2ccccc2)cc1`: the “inhibition” value was -7.59%.

Take `COc1nc(-c2ccccc2)ccc1-c1noc(C)n1`: the “inhibition” value is -2.17%.

For `NCCCCCc1nnc(SCc2ccc(Cl)cc2Cl)o1`, the “inhibition” value was 2.99%.

For `Cc1ccc([N+](=O)[O-])cc1-c1ccc(/C=C(\C#N)c2[nH]nc(N)c2C#N)o1`, the “inhibition” value is -4.17%.

For `CNC(=O)CN(c1ccc(F)cc1)S(=O)(=O)c1cc(C)ccc1OC`, the “inhibition” value is -12.1%.

For the compound `CCN1C(=O)N/C(=C/c2ccc(Sc3ccc(C)cc3)o2)C1=O`, the “inhibition” value was -11%.

Consider `O=C(CCCCCNc1nc(=S)[nH]c2ccccc12)NCCc1c[nH]c2ccccc12`, for which the “inhibition” value was -9.04%.

`Cc1ccc2nc(NNC(=O)c3ccc(S(=O)(=O)N4CCc5ccccc5C4)cc3)sc2c1`: the “inhibition” value was 33.6%.

Turning to `C=CCNCC#CCOc1ccc(OC)cc1`, the “inhibition” value is -8.21%.

As for `Cn1cccc1C(=O)OCc1csc(-c2ccccc2)n1`, the “inhibition” value was -2.79%.

Consider `Cc1ccc(S(=O)(=O)NCc2ccc(C(=O)N3CCN(c4ccccn4)CC3)cc2)cc1`, for which the “inhibition” value was 10.4%.

Take `O=C(CCCN1Cc2ccccc2C1)c1ccc(F)cc1`: the “inhibition” value is -30.9%.

In the case of `CCOC(=O)N1CCC(NC(=O)CCC(=O)c2ccccc2)CC1`, the “inhibition” value was -13.1%.

Regarding `CN1C(=S)N(c2ccccc2)C(=O)/C1=C/c1ccco1`, the “inhibition” value was -3.89%.

In the case of `Cc1ccc(C(=O)Nc2ccccc2C(N)=O)o1`, the “inhibition” value is 2.22%.

On to `COc1cccc(-n2c(SCc3cc(=O)oc4cc(O)c(O)cc34)nc3ccccc3c2=O)c1`, for which the “inhibition” value is 24.6%.

Consider `Cc1cccc(-n2c(N)cc(=O)[nH]c2=S)c1`, for which the “inhibition” value was 36.5%.

For the compound `C/C(=N\NC(=O)c1ccccc1)c1ccc2c(c1)OCO2`, the “inhibition” value is -1.5%.

As to `CCOc1ccccc1NS(=O)(=O)c1ccc(Br)s1`, the “inhibition” value was -5.39%.

For `CCCCNCCCOc1cccc(Cl)c1Cl`, the “inhibition” value was 3.42%.

With `Clc1ccc(Nc2ccc(NCc3ccccc3)nn2)cc1`, the “inhibition” value was 8.59%.

With `Clc1cc(Br)ccc1OCCn1ccnc1`, the “inhibition” value was 9.91%.

With `Clc1ccc(OCCCn2ccnc2)c(Br)c1`, the “inhibition” value was 7.23%.

With `CC(C)NCCCOc1ccc(Cl)cc1Br`, the “inhibition” value is 12%.

Regarding `O=C(COc1ccc(Br)cc1Cl)NC(=O)NCc1ccccc1`, the “inhibition” value is -14.2%.

Regarding `CCCCCNS(=O)(=O)c1cc(C)ccc1OC`, the “inhibition” value is 2.03%.

With `O=C1Nc2ccccc2C(O)(C(=O)N2CCCCC2)N1c1ccccc1` (centres undefined), the “inhibition” value was 0.43%.

In the case of `Cc1cc(C2=NNC(=NC3CC3)SC2)c(C)n1Cc1ccco1`, the “inhibition” value was -6.12%.
